Structures are written as SMILES. Results filed as inconclusive are left out. Values without a mark were called inactive. Activity calls are given as the source filed them. Calls follow the shape of the full dose curve.
% is scaled to controls: 0 for no effect and ±100 for the full control effect.

Sequence of Beta-2 adrenergic receptor (Homo sapiens) (P07550 whole entry, looked up): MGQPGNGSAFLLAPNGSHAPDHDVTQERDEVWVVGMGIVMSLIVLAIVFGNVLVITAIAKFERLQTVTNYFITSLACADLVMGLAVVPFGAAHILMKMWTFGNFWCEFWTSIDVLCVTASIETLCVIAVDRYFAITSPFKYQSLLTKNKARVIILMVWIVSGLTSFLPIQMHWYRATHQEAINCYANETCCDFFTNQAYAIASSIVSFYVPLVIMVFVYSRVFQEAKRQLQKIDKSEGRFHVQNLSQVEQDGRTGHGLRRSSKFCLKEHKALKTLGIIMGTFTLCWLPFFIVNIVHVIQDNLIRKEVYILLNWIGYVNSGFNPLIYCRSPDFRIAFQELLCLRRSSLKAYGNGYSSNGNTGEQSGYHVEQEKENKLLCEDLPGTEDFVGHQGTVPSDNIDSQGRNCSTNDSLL

The assay has as its target Beta-2 adrenergic receptor (Homo sapiens) (UniProt P07550). The assay is described as follows: Adrenergic beta2 receptor (ADRB2) small molecule agonists, cell-based qHTS assay (AID 1963593). To be noted: CHO-ADRB2 cells, cAMP HTRF, 30 min; series mostly up to 92.4 µM; activation: at the top concentration. The text has this:
National Center for Advancing Translational Sciences [NCATS]
Division of Preclinical Innovation [DPI]
U.S. Environmental Protection Agency [EPA]
National Institutes of Environmental Health Sciences [NIEHS]
National Toxicology Program [NTP]
U.S. Food and Drug Administration [FDA]
Beta adrenergic receptors (Beta-ARs) belong to the G-protein coupled receptor (GPCR) superfamily, includes three subtypes - beta1, beta2, and beta3. Beta1-AR is the predominant receptor subtype expressed in the heart, and beta2-AR is expressed in the kidney, lung, blood vessel and in the heart, and beta3 is found in the adipocytes. Beta1 and 2 ARs couple to Gs protein and elevate cyclic adenosine mono phosphate (cAMP), which activates protein kinase A and leads to the downstream signaling responsible for the physiological actions. Beta-AR agonists or antagonists are the most prescribed therapeutic agents for heart failure and asthma, and these were one of the first target receptors for the rational drug design. Tox21 10K compound library was screened using the cAMP-Gs dynamic assay (Cisbio Bioassays, Shelton, CT) to identify agonists/antagonists of the Gs-coupled human adrenergic, beta2 receptor (ADRB2) in the CHO-ADRB2 cell line (Codex BioSolutions, Inc. Gaithersburg, MD), which stably over-expresses ADRB2. The principle of cAMP-Gs dynamic assay is based on HTRF technology, which facilitates the fluorescence resonance energy transfer (FRET) between donor Europium cryptate and acceptor d2-labeled cAMP. The cAMP generated within cells competes with the red acceptor, d2-labled cAMP, for binding to the monoclonal anti-cAMP-cryptate (Europium donor). An increase in intracellular cAMP leads to the disruption of FRET signal, and the signal is inversely proportional to the cAMP concentration. Isoproterenol HCl (Sigma-Aldrich, St. Louis, MO) was used as a positive control in the screening.
Tox21 Assay Protocol Summary:
CHO-ADRB2 cells were dispensed at 1,000/well in 4uL assay medium into white/solid 1536-well plates (Greiner Bio-One North America Inc., Monroe, NC) using a Multidrop Combi dispenser (ThermoFisher Scientific, Waltham, MA). The assay plates were incubated at 37C and 5% CO2 for an overnight (18-20hr). Then positive control and test compounds dissolved in DMSO were transferred to the assay plates at 23nL using a Pintool station (Wako, San Diego, CA). Following the compound and positive control transfer, 1uL stimulation mix containing 100uM IBMX and 25uM Ro-20-1724 was added to each well of the assay plates using BioRAPTR Flying Reagent Dispenser (FRD, Beckman Coulter, Brea, CA). The assay plates were incubated at room temperature for 0.5hr. Then 2.5ul each d2-labled cAMP and anti-cAMP-cryptate solutions were added separately to each well of the assay plates using an FRD and the assay plates were incubated at room temperature for 1hr.
For `CCc1occc(=O)c1O`, the “activation” value was 18.1%.
On the same count and under the same terms, the figure for `NC(=O)NS(=O)(=O)c1ccc(Cl)cc1` is -15.9% [at 42.5 µM].
On the same count and under the same terms, to `CN1CCCC1=O` belongs -6.83%; to `CCOCCOCCOCCO`, -18.7%; to `C[N+]1([O-])CCOCC1`, -22.7%.
On the same count and under the same terms, to `CC(=O)c1ccccc1N` belongs -0.641%; to `CCCOC(C)=O`, 16.5%.
As to `CCCCCCCCc1ccc(Nc2ccc(CCCCCCCC)cc2)cc1`, the “activation” value was -19.8% [at 42.5 µM].
On the same count and under the same terms, the figure for `Cc1cc(C)c(N=Nc2c(O)c(S(=O)(=O)O)cc3cc(S(=O)(=O)O)ccc23)cc1C` is -2.26% [at 8.39 µM].
Same read-out and setting: the figure for `CCC(C)c1ccccc1O` (stereo not given) is -5.39%.
The same measure, in the same setting: to `O=C(O)c1cccc(C[C@@H]2COc3ccc(OCc4nc5cc(F)ccc5s4)cc3[C@@H]2O)c1` belongs 3.29%; to `NNS(=O)(=O)c1ccc(Oc2ccc(S(=O)(=O)NN)cc2)cc1`, 7.88%.
`COc1ccc(C(=O)NCc2ccc(OCCN(C)C)cc2)cc1OC`: the “activation” value was 6.32% [at 42.5 µM].
With `Oc1ccc(/C=C/c2cc(O)cc(O)c2)cc1`, the Potency entry is “inactive”.
For `CCOCCOCC`, the “activation” value was -28.2%.
Still for that read-out and setting: to `O=C(O)c1cc(=O)c2ccccc2o1` belongs -26.2% [at 42.5 µM].
Still for that read-out and setting: to `O=S(=O)(O)C(F)(F)F` belongs 25.6%.
The same measure, in the same setting: to `FC(F)(F)C(F)(F)C(F)(F)C(F)(F)C(F)(F)C(F)(F)CCI` belongs -37.8% [at 42.5 µM]; to `CCC(O)CO` (stereo not given), -3.47%.
For `O=C1c2ccccc2C(=O)C1c1ccc2cc(S(=O)(=O)O)cc(S(=O)(=O)O)c2n1`, the “activation” value was -31.3%.
On the same count and under the same terms, to `CCCC(O)C(O)CO` (stereo not given) belongs 8.13%; to `c1ccc(CNCc2ccccc2)cc1`, -20.6%.
Same read-out and setting: to `CCCOC(=O)C(C)O` (stereo not given) belongs 3.22%.
On the same count and under the same terms, to `CC1(C)Oc2ccc(C#N)cc2[C@@H](N2CCCC2=O)[C@@H]1O` belongs -21% [at 42.5 µM]; to `COCCCC/C(=N\OCCN)c1ccc(C(F)(F)F)cc1`, -25.9% [at 42.5 µM].
For `CCC(C)CO` (stereo not given), the “activation” value was -9.13%.
On the same count and under the same terms, the figure for `CCOC(=O)c1ccc(O)c(O)c1` is 3.45% [at 42.5 µM]; for `CCCCCCCC/C=C\CCCCCCCC(N)=O` it is 1.62%; for `CO[Si](CCCCl)(OC)OC` it is 8.83%.
In the case of `OCCCCl`, the “activation” value is 8.4%.
With `Cc1ccc(C(=O)C(=O)O)cc1C`, the “activation” value was -17.6% [at 42.5 µM].
Still for that read-out and setting: to `NNC(=O)c1cccc(C(=O)NN)c1` belongs -0.655%.
Same read-out and setting: to `Cc1cccc(C)c1NC(=O)CC12CCCN1CCC2` belongs 21.4% [at 42.5 µM]; to `CC(CO)Oc1ccccc1` (stereo not given), 1.29%; to `COc1cc(OC)nc(O[C@H](C(=O)O)C(OC)(c2ccccc2)c2ccccc2)n1`, -7.33% [at 42.5 µM].
In the case of `CCCCCCCC(=O)OCCCCCC`, the “activation” value is -1.08%.
Same read-out and setting: the figure for `Cc1cccc(Nc2ccccc2C(=O)O)c1C` is -7.2% [at 42.5 µM].
On the same count and under the same terms, the figure for `CC1(C)[C@@H]2CC[C@@]1(C)[C@H](O)C2` is 10.7%; for `CCOCOCC` it is 7.26%; for `O=C(O)c1ccc(CO)o1` it is -7.44%.

The values above are taken from PubChem BioAssay (Tox21).
